# In the library only some 5.4% were active in any assay of this set; here they are far more common.
# Vaccinia Venus – vaccinia inhibition (Venus reporter) | AID 720580 | Potency, µM (top dose mostly 36.5 µM), without a hit: at the top dose activity change, negative = inhibition, usual class: inhibitors | 330,000 tested, 0.46% active | Vaccinia virus Venus reporter expression, fluorescence; calls by dose curve; tested in A549 cells; also: nearly all actives have a fitted effect of over 30% in size
# Sm TGR inh – inhibitors of Schistosoma mansoni thioredoxin glutathione reductase | purified TGR, DTNB reduction, TNB absorbance 405 nm | Potency, µM (titrated, usually from 114 µM), inactives show top-dose activity change, negative = inhibition, actives largely listed as inhibitors | 360,000 tested, 3% active | AID 485364; active = well fitted inhibition curve with a large enough effect; inconclusive = small, poorly fitted or top-dose-only effect; inactive = no such curve, though single readings can be large or run the other way; also: nearly all actives have a fitted effect of over 60% in size
#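 TGR 20 nM + NADPH 100 uM (dispensed conc.), cpd preinc 15 min RT; start with NADPH (500 uM addition) then DTNB (15 mM addition). Kinetic TNB absorbance, 405 nm filter. Four-parameter Hill fit across titration.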
# Vaccinia mCherry – vaccinia inhibition (mCherry reporter) | Vaccinia virus mCherry reporter infection, fluorescence | Potency, µM (top dose mostly 36.5 µM), without a hit: at the highest dose activity change, negative = inhibition, actives largely listed as inhibitors | 310,000 tested, 0.63% active; calls by dose curve; tested in A549 cells; also: nearly all actives have a fitted effect of over 35% in size
# Lassa entry inh – blocks Lassa virus binding to or entry into cells | Lassa virus pseudotype entry inhibition, cell reporter | Potency, µM (top dose mostly 37.9 µM), for inactives: at the top dose activity change, negative = inhibition, usual class: inhibitors | 300,000 tested, 1.2% active | AID 540256; calls by dose curve; tested in HEK293 cells; also: nearly all actives have a fitted effect of over 50% in size
# MARV entry inh – inhibitors of Marburg virus binding or cell entry; Potency, µM (highest dose often 37.8 µM), for inactives: at the highest dose activity change, negative = inhibition, usual class: inhibitors; 300,000 tested, 1.8% active; Marburg virus pseudotyped entry inhibition, cell reporter; AID 540276; calls by dose curve; tested in HEK293 cells
# FMDV antiviral – foot and mouth disease virus antiviral activity. 410,000 tested, 1.2% active. Potency, µM (series often up to 57.9 µM), for the others: at the highest dose activity change, negative = inhibition, usual class: inhibitors. FMDV antiviral cell-based qHTS; calls by dose curve; tested in HEK293T cells; also: read-out not given here; nearly all actives have a fitted effect of over 45% in size
# Numbers without * were called inactive; i = inactive; ? = inconclusive; . = no result given; ! = repeats disagree; [ ] = dose if it differs, or a comment. % is scaled to controls: 0 for no effect and ±100 for the full control effect; potency is read from the fitted curve at half-maximal effect.
SMILES,Vaccinia Venus,Sm TGR inh,Vaccinia mCherry,Lassa entry inh,MARV entry inh,FMDV antiviral
CCOC(=O)CC(NC(=O)Cn1nnc(-c2ccc(C(F)(F)F)cc2)n1)c1ccc(C)cc1 (stereo not drawn),-8.6%,-7.0%,-16.9%,11.4%[46.1 µM],9.0%[46.1 µM],-19.4%
O=c1cc(N=Nc2ccc(Cl)cc2)[nH]c(=O)[nH]1,-16.1%,?,-2.4%,?,5.3%[46.1 µM],25.1µM*
O=C(CNC(=O)c1ccc(F)cc1)N/N=C/c1cc(Br)ccc1OCc1ccccc1,.,3.9%,.,-9.7%,?,-15.6%
CCCc1cc2c(=O)c(-c3ccc4c(c3)OCCO4)coc2cc1OS(C)(=O)=O,?,5.4%,10µM*,?,?,-5.0%
Cc1cccc2c1c1ccc3c(c1n2C)C(=O)C=CC3=O,?,2.51µM*,-29.6%,.,.,14.1µM*
CCOc1ccccc1NC(=O)c1cc(-c2cc(OC)c(OC)c(OC)c2)nc2ccccc12,-9.8%,-34.7%,i,11.2µM*,?,-23.5%
O=c1c2oc3ccccc3c2n(Cc2ccc(Cl)cc2)c(=O)n1Cc1ccccc1,-1.6%,21.0%,-7.7%,-4.2%[46.1 µM],.,-25.0%
COc1cc2c(cc1OC)-c1c(OC)c(OC)cc3c1C(C2)N(C)CC3 (stereo not drawn),-13.6%,?,-15.2%,.,.,-14.2%
Cc1cccc(N2CCN(C(c3ccccc3)c3nnc(-c4ccccc4F)o3)CC2)c1C (stereo not drawn),-11.4%,9.1%,-11.5%,?,-24.1%[46.1 µM],-14.3%
Oc1ccc(Br)cc1-c1cc(-c2ccccc2)n[nH]1,-27.6%,-3.2%,-12.4%,-10.6%,-25.2%,3.7%
COc1cccc(/C=N/NC(=O)C(=O)Nc2ccccc2OC(F)(F)C(F)F)c1O,?,-22.3%,10µM*,?,8.91µM*,-27.5%
CC(C)N(C(=O)[C@H]1C[C@H](CC(=O)NCc2cccc(C(F)(F)F)c2)C(=O)N2CCc3c([nH]c4ccc(Cl)cc34)[C@]12C)C(C)C,11.2µM*,.,?,.,.,?
CCOC(=O)C1CCN(C(=O)Cn2c(=O)oc3cc(S(=O)(=O)N4CCC(C)CC4)ccc32)CC1,-16.7%,-5.7%,-14.2%,3.5%[46.1 µM],2.7%[46.1 µM],-22.9%
CN1C(=O)c2cccc(NCCCCCCN3C(=O)c4ccccc4C3=O)c2C1=O,13.2%,-8.6%,.,-1.8%,15.1%,12.6µM*
CC(=O)N1CCN(C(=O)c2ccc(-c3cccc(C(F)(F)F)c3)o2)CC1,-10.7%,31.6µM*,-4.8%,1.3%,21.3%,-11.5%
Cc1cc(C)nc(-n2ncc3c2CC(c2cccc(Cl)c2)CC3=O)n1 (stereo not drawn),?,3.7%,10µM*,?,5.62µM*,-13.8%
O=C(NCc1ccco1)C1CCN(C(=O)c2ccc([N+](=O)[O-])cc2)CC1,-7.1%,25.1µM*,-2.4%,1.7%,-16.3%,-3.1%
Cc1ccc(-n2ncc3c(N4CCCCCC4)ncnc32)cc1Cl,5.4%,10.2%,-4.1%,15.3%[46.1 µM],.,63.1µM*
NC(=O)c1ccc(NC(=O)C#Cc2ccccc2)cc1,-28.8%,?,7.08µM*,2.24µM*,4.47µM*,-5.8%
COc1ccccc1Nc1nc(NCc2ccco2)c2ccccc2n1,-16.5%,0.1%,?,-20.1%,?,?
CC(=O)c1ccc(NC(=O)NCCc2c[nH]c3ccccc23)cc1,-12.8%,-1.3%,-0.2%,-7.2%[46.1 µM],26.9%[46.1 µM],10.1%
COc1ccc(OCC#CCN2CC(C)OC(C)C2)cc1 (stereo not drawn),-9.1%,7.08µM*,i,13.2%[46.1 µM],?,-1.2%
COc1ccc(S(=O)(=O)N2CCCC(C(=O)Nc3ccc(OC)c(OC)c3)C2)cc1 (stereo not drawn),-25.1%,-1.9%,-11.1%,-23.2%,-23.1%,?
O=c1[nH]c(Nc2ccccc2)cc2ccccc12,?,15.8µM*,.,-2.3%,11.7%,-3.6%
CCOC(=O)c1ccc(N2CCN(c3cc(C)ccc3C)CC2)c(NC(=O)Nc2ccccc2)c1,3.9%,7.6%,4.2%,6.7%[46.1 µM],.,-19.2%
SMILES,Vaccinia Venus,Sm TGR inh,Vaccinia mCherry,Lassa entry inh,MARV entry inh,FMDV antiviral
CC(=O)c1ccc(N2CCN(c3ncnc4c3cnn4-c3cc(Cl)ccc3C)CC2)cc1,-28.0%,-8.0%,?,0.1%[46.1 µM],.,14.1µM*
CCN(CC)S(=O)(=O)c1cccc(NC(=O)/C=C/c2ccc([N+](=O)[O-])cc2)c1,-0.1%,-11.2%,-10.1%,-9.1%,-0.5%,-23.2%
COc1ccc(C(=O)Oc2cccc(Nc3ncnc4ccccc34)c2)cc1OC,-24.3%,-11.0%,?,?,?,20µM*
Cc1oc(-c2ccc(Cl)cc2)nc1CS(=O)CC(=O)NCc1cccs1 (stereo not drawn),-17.3%,?,-1.8%,.,.,-13.5%
CCN(c1ccc(C(O)(C(=O)OC)C(F)(F)F)cc1)S(=O)(=O)c1ccccc1 (stereo not drawn),-22.4%,5.0%,-0.1%,?,1.0%,8.7%
C=C(CO[C@@H]1C=C[C@@H](c2ccccc2)O[C@@H]1COC)c1ccccc1,.,.,.,.,-4.3%[14.2 µM],.
COc1ccccc1/C=N/NC(=O)c1cccc(OC(F)(F)C(F)F)c1,-2.2%,-1.2%,-18.3%,-10.7%,-4.2%,20.0%
CCOC(=O)C1(C)/C(=N/Nc2ccc(Cl)cc2)C(=O)C(=O)N1c1ccccc1 (stereo not drawn),.,50.1µM*,.,7.8%,4.1%,-0.1%
CCCCCCC(=O)N(O)C1CC(=O)N(c2ccc(F)cc2)C1=O (stereo not drawn),10.2%,0.631µM*,-9.8%,-13.8%,-22.9%,-17.2%
Cc1nn(C(=O)c2cccc(F)c2)c(C)c1S(=O)(=O)N1CCCCCC1,5.9%,-3.0%,-0.7%,-3.3%[46.1 µM],.,-1.4%
O=C(C1=C[C@H](C2CCCCC2)C[C@H](OCCCCO)O1)N1CCN(Cc2ccccc2)CC1,-12.8%,35.5µM*,?,.,.,-16.4%
CC(=O)c1ccccc1-c1ccc2c(c1)CC(CNC(=O)C[C@@H]1C[C@@H](C)NC(=S)N1)O2 (stereo partly drawn),1.2%,.,-10.6%,.,.,-9.3%
COc1ccc2[nH]c3nc(SCC(=O)NNC(=O)c4ccc(OC)c(OC)c4)nnc3c2c1,.,7.5%,.,-1.3%,1.1%,7.08µM*
O=C(CCNc1ccc(F)cc1)c1ccco1,-27.8%,3.98µM*,.,0.4%,5.7%,19.1%
COC(=O)CN(C)C1CC(=O)N(c2ccc(Cl)cc2)C1=O (stereo not drawn),.,6.31µM*,.,-0.9%,0.3%,-17.3%
CCN(Cc1ccncc1)Cc1ccc2c(c1)CN(C(=O)c1ccccc1-n1cccn1)CCO2,-0.3%,.,-6.1%,.,.,-10.1%
N=c1c(S(=O)(=O)c2ccc(Cl)cc2)cc2c(=O)n3ccccc3nc2n1CCN1CCOCC1,-2.2%,44.7µM*,-0.5%,18.6%,-20.5%,-11.4%
NCC(O)COc1cccc2ccccc12 (stereo not drawn),-9.1%,.,-14.9%,.,.,-6.3%
CC(C#Cc1c([C@@H](C)Oc2ccccc2)nnn1Cc1ccccc1)Oc1ccccc1 (stereo partly drawn),-12.9%,7.94µM*,-18.0%,.,.,-25.7%
O=C(CSc1nc2c([nH]c3ccccc32)c(=O)n1-c1cccc(Cl)c1)c1ccccc1,-19.1%,4.8%,-18.1%,1.9%[46.1 µM],.,-17.7%

# High-throughput results from PubChem BioAssay.
